LASV entry inh – inhibitors of Lassa virus binding or cell entry; Lassa virus pseudotype entry inhibition, cell reporter; Potency, µM (doses to about 37.9 µM), for inactives: at the highest dose activity change, negative = inhibition, actives largely listed as inhibitors; hit rate 1.2% among 300,000; AID 540256; calls by dose curve; tested in HEK293 cells; further: nearly all actives have a fitted effect of over 50% in size
Vaccinia Venus – inhibitors of vaccinia virus (Venus reporter). Vaccinia virus Venus reporter expression, fluorescence. Potency, µM (top dose mostly 36.5 µM), for inactives: top-dose activity change, negative = inhibition, actives largely listed as inhibitors. hit rate 0.46% among 330,000; calls by dose curve; tested in A549 cells; further: nearly all actives have a fitted effect of over 30% in size
Vaccinia mCherry – inhibitors of vaccinia virus infection (mCherry reporter signal); Vaccinia virus mCherry reporter infection, fluorescence; Potency, µM (doses to about 36.5 µM), for inactives: at the highest dose activity change, negative = inhibition, hits mostly inhibitors; hit rate 0.63% among 310,000; AID 720579; calls by dose curve; tested in A549 cells; further: nearly all actives have a fitted effect of over 35% in size
MARV entry inh – inhibitors of Marburg virus binding or cell entry; Marburg virus pseudotyped entry inhibition, cell reporter; Potency, µM (doses to about 37.8 µM), for the others: top-dose activity change, negative = inhibition, usual class: inhibitors; hit rate 1.8% among 300,000; AID 540276; calls by dose curve; tested in HEK293 cells
FMDV antiviral – blocks foot and mouth disease virus. FMDV antiviral cell-based qHTS. Potency, µM (doses to about 57.9 µM), inactives show top-dose activity change, negative = inhibition, actives largely listed as inhibitors. hit rate 1.2% among 410,000. AID 1159524; calls by dose curve; tested in HEK293T cells; further: read-out not given here; nearly all actives have a fitted effect of over 45% in size
An asterisk follows results filed as active; i = inactive; ? = inconclusive; nt = no result given; ! = not active in a repeat; [ ] = remark or other dose. An excerpt weighted towards active compounds, which were near 3.2% of everything screened. On the % scale 0 is the no-effect control and ±100 the full control effect; potency means the concentration at half of the fitted maximal effect.

SMILES	LASV entry inh	Vaccinia Venus	Vaccinia mCherry	MARV entry inh	FMDV antiviral
CCN(CC)c1ccc2cc(-c3nc4ccccc4n3C)c(=O)oc2c1	-1%	?	?	37%	41%
Cc1nn(-c2ccccc2)c(Cl)c1CN(C(=O)CCl)c1cccc2ccccc12	?	?	-26%	?	28µM*
CCCCOc1ccc(NC(=O)CN2CCN(C(=O)OCC)CC2)cc1	3.5µM*	-8%	-11%	0%	-27%
Cc1cc(F)ccc1O[C@H]1C=C[C@@H](c2ccc3c(c2)OCO3)O[C@@H]1CO	nt	nt	nt	14%[14.2 µM]	nt
O=S1(=O)C=C(Sc2nnc(-c3ccccc3)o2)c2ccccc21	21µM*	nt	nt	5.8µM*	10µM*
CC1=CN2C(=N)/C(=C/c3ccc(C)o3)C(=O)N=C2S1	1.3µM*	-12%	-12%	9%	?
COc1ccc(-c2cn[nH]c2-c2ccc(OCc3ccc(F)cc3)cc2O)cc1OC	?	-27%	-22%	?	25µM*
Cc1ccc(/C=N/Nc2nncc(-c3ccccc3)n2)o1	-3%	4%	-15%	-4%[46.1 µM]	8%
Cc1cc(C)c2c(N)c3cccc(C)c3nc2n1	?	10µM*	10µM*	3.7µM*	-12%
Cc1cc(OC(=O)c2ccco2)c2c3c(c(=O)oc2c1)CCCC3	?	12%	i	11µM*	?
COc1ccc(N2CCN(C(=O)c3cc(NC(C)=O)c4c(c3)ncn4CCc3ccccn3)CC2)cc1	nt	-5%	i	nt	-3%
O=C(Nc1ccc(Cl)c(Cl)c1)OCCNC(=O)c1ccncc1	6%	-11%	-8%	?	?
CCOC(=O)OC[C@H]1O[C@H](C#Cc2ccc(C)cc2C)C=C[C@H]1OC(=O)OCC	nt	nt	nt	4%[14.2 µM]	nt
CC(=O)NC1=C(N2CC2C)C(=O)C(NC(C)=O)=C(N2CC2C)C1=O (configuration not stated)	-12%	-11%	0%	-8%	2%
CCN(CC(=O)NCCCN1CCOCC1)S(=O)(=O)c1ccc(F)cc1	1%	2%	5%	1%[46.1 µM]	-12%
CSCCNCc1c(C(=O)N2CCOCC2)nc2c(C)cccn12	11%	-6%	-13%	4%[46.1 µM]	-15%
COc1ccc(NC(=S)Nc2nc(CC(=O)Nc3ccccc3OC)cs2)cc1	?	nt	nt	?	22µM*
CCOC(=O)C1=C(N)Oc2cc(O)ccc2C1c1cccc([N+](=O)[O-])c1 (configuration not stated)	?	-26%	-29%	?	20µM*
Nc1ccn(C2OC(COC(=O)C34CC5CC(CC(C5)C3)C4)C(O)C2O)c(=O)n1 (configuration not stated)	4%	?	0.32µM*	-8%	-12%
C#CCn1c(S(=O)(=O)Cc2ccccc2Cl)nc(-c2ccccc2)c1-c1ccccc1	nt	nt	nt	-7%	-17%
Cc1ccc(C(=O)Nc2cccc3ccccc23)cc1	nt	nt	nt	nt	47%
CCCC(=O)NC(c1ccc2c(c1)OCO2)c1cc(Cl)c2cccnc2c1O (configuration not stated)	?	?	13µM*	?	-25%
C[C@@H]1CN([C@H](C)CO)C(=O)CCCn2nncc2CO[C@H]1CN(C)Cc1ccc(C(F)(F)F)cc1	nt	-7%	i	nt	-22%
Cc1cc(C)nc(NC(=O)CCCC(=O)O)c1	9%	-10%	nt	5%	18%
CCC(=O)NC(c1ccc(C)cc1)c1cc(Cl)c2cccnc2c1O (configuration not stated)	nt	nt	nt	nt	-21%
SMILES	LASV entry inh	Vaccinia Venus	Vaccinia mCherry	MARV entry inh	FMDV antiviral
O[C@]1(c2ccc(F)cc2)CCNC1	nt	nt	nt	-7%	nt
CC(C)=CCCC(C)=CCON=C1C[C@@H](O)[C@@H](O)[C@@H]2[C@H]3C(=O)N(C[C@@H]4CCCO4)C(=O)[C@@H]3CC[C@@H]12	nt	nt	nt	-5%[14.2 µM]	nt
CC(c1nnc(Sc2nnnn2-c2ccccc2)n1-c1ccc(F)cc1)N(C)C (configuration not stated)	5%	?	13µM*	5%	-28%
COc1ccccc1Nc1nc(-c2ccccc2)nc2ccccc12	nt	nt	nt	nt	-8%
Cc1cccc(-c2nnc(SCc3cc(=O)c4cccc(Cl)c4[nH]3)n2C)c1	-20%[46.1 µM]	-24%	-28%	nt	25µM*
CCC(C)c1ccc(N(C(=O)c2ccco2)C(C(=O)NC2CCCC2)c2cccnc2)cc1 (configuration not stated)	?	-18%	i	?	22%
